62 compounds from PubChem BioAssay AID2501 (Southern Research Specialized Biocontainment Screening …, 2010) can be followed below.

The campaign covered roughly 2,200 compounds. About 1,200 (55%) were called active. So high a share suggests a set chosen from earlier hits. The list shows a part of the results. Values without a mark were called inactive. No cut-off is given here; in the data, nearly all actives have IC50 up to about 92 µM.

This assay can be described thus: counter assay for TAg ATPase ADP read-out – biochemical, ADP-Hunter, fluorescence, counter-screen (AID 2501).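 For inhibition: 0% = enzyme with vehicle and 100% = reference inhibitor wells; higher means more inhibition.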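 Note: purified T antigen ATPase.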 As to conditions: series mostly up to 100 µM; inhibition: at the top concentration.
On to `O=C1NC(=S)CN1c1ccccc1`, for which the “inhibition” value is 11.1%.

For the compound `CC(=O)Nc1ccc(OCCOc2ccc(/C=C3\C(=N)N4N=C(C)SC4=NC3=O)cc2)cc1`, the “inhibition” value was -24.2%.

On to `CC(C)CN(C)C(=O)CCc1nnc(Cc2cccc(C(F)(F)F)c2)o1`, for which the “inhibition” value is 29.4% [at 50 µM].

Regarding `COc1cccc(C(c2nnnn2Cc2ccco2)N2CCN(Cc3ccccc3)CC2)c1OC` (configuration not stated), the “inhibition” value is -23.6%.

As to `CCN(CC)CCCCN1c2ccccc2Sc2ccccc21`, the IC50 is 6.81 µM (active).

Turning to `Nc1nc[nH]c(=O)c1N=Cc1ccccc1`, the half-inhibitory concentration (IC50) is 12.2 µM (active).

As to `COc1cc(/C=C2\SC(=S)N(NS(=O)(=O)c3ccccc3)C2=O)ccc1O`, the half-maximal inhibitory concentration (IC50) was 12.1 µM (active).

Take `Cc1cc(SCC(=O)N/N=C/c2ccc(O)c(O)c2)nc2ccccc12`: the IC50 is 5.75 µM (active).

As to `CCc1ccc2cccc3c2c1N=CN3C`, the half-maximal inhibitory concentration (IC50) is 8.65 µM (active).

`O=S(=O)(Nc1ccc2c(c1)nc1n2CCOC1)c1ccccc1`: the “inhibition” value was -20.6%.

For `CCN=c1scc(C)n1/N=C/c1cc(Br)c(O)c(Br)c1`, the IC50 is 6.61 µM (active).

On to `CNC(=O)CS(=O)CC(=O)Nc1cc(OCCOC)c(Cl)cc1Cl` (configuration not stated), for which the “inhibition” value is -15.2%.

Take `CCOC(=O)c1c(N2C(=O)Nc3cc(Cl)c(Cl)cc3N2O)sc2c1CCCCC2`: the “inhibition” value is -16.8%.

Turning to `NC(=O)N/N=C/c1c(Sc2nnnn2-c2ccccc2)nc2ccccn2c1=O`, the “inhibition” value was -35.8%.

As for `CCOC(=O)c1c(NC(C)=O)sc2c(O)c(Br)cc(Br)c12`, the half-inhibitory concentration (IC50) was 28.4 µM (active).

Consider `N#CCCn1nc(-c2ccc(Br)cc2)cc1Nc1ccccc1NC(=O)C(F)(F)F`, for which the “inhibition” value was 0.34%.

For the compound `CCOc1ccc(NC(=O)c2nnn(CC(=O)Nc3ccccc3OC)c2N)cc1`, the “inhibition” value was 23.9%.

With `Cc1c(CCO)c(=O)n(C)n1C(=O)c1ccc(Cl)cc1`, the “inhibition” value is 11.2%.

As for `Oc1cccc(/C=N/NC(=S)NCCN2CCOCC2)c1O`, the IC50 was 7.38 µM (active).

As to `NS(=O)(=O)c1ccc(N/N=C/c2ccc[nH]2)c([N+](=O)[O-])c1`, the IC50 was 14.6 µM (active).

With `COc1ccc(C(=O)CC(c2ccccc2)C2CCCCC2=O)cc1` (configuration not stated), the “inhibition” value is -17.5%.

For `Cc1cc(/C=N/NC(=O)C(O)(c2ccccc2)c2ccccc2)c(C)n1-c1cccc(C(=O)O)c1`, the “inhibition” value was -36.7%.

`COc1cc(/C=N/NC(=O)C(C)n2nnc3ccccc32)ccc1O` (configuration not stated): the 50% inhibitory concentration (IC50) was 3.07 µM (active).

As to `Cn1c2ccccc2c2nnc(SCC(=O)Nc3cccc(C(=O)O)c3)nc21`, the “inhibition” value was -13.3%.

Regarding `CC1=NN(c2nc(-c3ccccc3)cs2)C(=O)C1`, the IC50 was 56 µM (active).

As for `CCN(CC)CCCN(C(=O)c1cccs1)c1nc(-c2ccc(OC)cc2)cs1`, the “inhibition” value is -6.38%.

Consider `COc1cc(/C=C2/C(=O)ON=C2c2ccccc2)ccc1O`, for which the concentration for half-maximal inhibition (IC50) was 14.4 µM (active).

For the compound `CN(C)C(=O)c1c(-c2ccccc2)oc2ccc(O)cc12`, the IC50 was 17.2 µM (active).

With `CN1CN(C)c2cccc3cccc1c23`, the IC50 is 13.5 µM (active).

As to `CC(C)(C)c1ccc(OCCC(=O)NNC(=O)c2ccccc2)cc1`, the IC50 is 41.8 µM (active).

Turning to `O=C(O)CC(C(=O)O)N1C(=O)/C(=C/C=C/c2ccco2)SC1=S` (configuration not stated), the “inhibition” value was -2.02%.

As for `CN1CCN(S(=O)(=O)c2ccc(N3CCN(c4ccc(O)cc4)CC3)c([N+](=O)[O-])c2)CC1`, the IC50 was 4.03 µM (active).

With `Oc1cccc2cnccc12`, the IC50 was 5.53 µM (active).

For `CN=c1nc(-c2ccccc2)n(-c2ccccc2)s1`, the 50% inhibitory concentration (IC50) was 11.8 µM (active).

On to `Cc1ccc(C(C(=O)NCc2ccc(F)cc2)N(CCCO)C(=O)C2COc3ccccc3O2)o1` (configuration not stated), for which the “inhibition” value was -18.2%.

`CC(=O)Nc1ccc(OC(=O)C(CCS(C)(=O)=O)N2C(=O)c3ccccc3C2=O)cc1` (configuration not stated): the IC50 was 7.41 µM (active).

With `CC1C=CCC2C(=O)N(c3cc(Cl)ccc3O)C(=O)C12` (configuration not stated), the “inhibition” value is -8.48%.

`CN1CCc2[nH]c3ccc(C(=O)NN)cc3c2C1`: the “inhibition” value was 12.9%.

Turning to `O=C(O)C1Nc2ccc(OC(F)(F)F)cc2C2C=CCC12` (configuration not stated), the “inhibition” value is 23%.

Regarding `CCOc1ccccc1NC(=O)NC(C)c1ccncc1` (configuration not stated), the “inhibition” value is 14.3%.

As to `COc1c(F)c(F)c(C(=O)O)c(Nc2ccc(C)cc2)c1F`, the “inhibition” value is -10%.

Regarding `COc1ccc(NC(=S)N/N=C/c2ccc(F)c(F)c2)cc1`, the IC50 was 23.4 µM (active).

Turning to `CCSS(=O)(=O)c1cccc2cccnc12`, the “inhibition” value was -2.66%.

For `Oc1ccc(-c2nc(=S)[nH][nH]2)cc1`, the 50% inhibitory concentration (IC50) was 2.49 µM (active).

On to `CCOc1c(Br)cc(CNc2ccc(N3CCN(C(C)=O)CC3)cc2)cc1OC`, for which the IC50 is 7.66 µM (active).

`COc1cc(/C=N\NC(=O)CNC(=O)c2cccc([N+](=O)[O-])c2)ccc1O`: the IC50 is 2.18 µM (active).

For `COc1cc(C(=O)N/N=C2\CCS(=O)(=O)c3ccc(F)cc32)cc(OC)c1OC`, the “inhibition” value is 2.72%.

For `O=C(O)c1ccccc1NS(=O)(=O)c1ccc(NNC(=S)Nc2ccc(OC(F)F)cc2)c([N+](=O)[O-])c1`, the IC50 was 23 µM (active).

In the case of `CCOC(=O)c1c(C)[nH]c(C)c1C(=O)CSc1nc2ccccc2[nH]1`, the “inhibition” value is 6.27%.

Take `O=C1CCN(Cc2ccc(O)cc2)CCN1[C@H](CO)Cc1ccccc1`: the “inhibition” value is -10.6%.

Take `COc1ccc(-n2c(=O)c3c4c(sc3n3c(=S)[nH]nc23)COC(C(C)C)C4)cc1` (configuration not stated): the half-inhibitory concentration (IC50) was 16.3 µM (active).

`CCN=C(Nc1ccc2c(c1)OCO2)SC1CC(=O)N(c2ccc(OC)cc2)C1=O` (configuration not stated): the “inhibition” value was -27.4%.

For the compound `O=C(CN1C(=O)/C(=C/c2ccco2)SC1=S)NC1CCS(=O)(=O)C1` (configuration not stated), the IC50 was 35.1 µM (active).

In the case of `CN(C)c1ccc(NC(=O)COC(=O)CCC(=O)c2ccc(F)cc2)cc1`, the IC50 was 4.64 µM (active).

On to `COc1ccc(/C=N/NC(=O)c2cc(O)c(O)c(O)c2)cc1Cn1cc([N+](=O)[O-])cn1`, for which the “inhibition” value was -93.8%.

As to `c1ccc(-c2csc(NNC3=NCCCCC3)n2)cc1`, the IC50 was 13.6 µM (active).

Regarding `Cc1ccc(S(=O)(=O)N2[C@@H](c3ccc(Cl)cc3)C(C(=O)O)=CC[C@H]2c2ccc(Cl)cc2)cc1`, the “inhibition” value is -14.6%.

For `C=CC(=O)Oc1ccc(N2Cc3ccccc3C2=O)cc1`, the half-maximal inhibitory concentration (IC50) is 8.19 µM (active).

Consider `O=C1OCC(CO)(CO)N=C1NNc1ccccc1Cl`, for which the half-inhibitory concentration (IC50) was 9.24 µM (active).

`COc1ccc(N2CCN(C(=O)NC3CC(=O)N(c4ccc(OC)cc4)C3)CC2)cc1` (configuration not stated): the IC50 is 26.8 µM (active).

Regarding `Cc1cccc(N=C2NC(=O)/C(=C/C=C/c3ccco3)S2)c1`, the “inhibition” value was -17.8%.

In the case of `O=C(CC1SC(=O)NC1=O)Oc1ccc(/C=N/NC(=O)c2ccccc2O)cc1` (configuration not stated), the IC50 is 50.6 µM (active).

In general, inhibition refers to the relative decrease from the control value, in per cent. Usually IC50 stands for the point on the concentration scale where inhibition reaches its midpoint.
